# Source: PubChem BioAssay (NCATS)
# Results filed as inconclusive are left out. Calls of active or inactive are those of the source. The call rests on the fitted dose curve.
# Experiment: Primary qHTS to identify inhibitors of SARS-CoV-2 cell entry (AID 1645846); further: nearly all actives have a fitted effect of over 45% in size
# Details: SARS-CoV-2 pseudovirus cell entry assay, luminescence; activity change, negative = inhibition: at 57.1 µM (top of the series) unless noted
# Summary of the method: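 HEK293 cells stably expressing human ACE2, pre-treated 1 h with compound, then infected with MLV particles pseudotyped with Wuhan-Hu-1 spike (C-terminal 19-aa truncation). Luciferase luminescence after 48 h at 37 °C, normalised to spike PP and bald PP.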
# Potency means the concentration at half of the fitted maximal effect.
Compound,Potency,"activity change, negative = inhibition"
Cc1nc([C@](C)(O)CO)sc1-c1cnc(N)c(O[C@H](C)c2cc(F)ccc2-n2nccn2)c1,22.4 µM (active),
COc1nc(OCc2cccc(-c3ccccc3)c2C)ccc1CNCCNC(C)=O,11.2 µM (active),
Fc1ccc(-c2csc3ncnc(NCc4ccc5c(c4)OCO5)c23)cc1,10 µM (active),
Nc1nccc2c1ncn2[C@@H]1C=C(CO)[C@@H](O)[C@H]1O,,-51.3%
COC(=O)C1=C(C)NC(c2ncc(F)cc2F)=N[C@@H]1c1ccc(F)cc1Cl,,-19.4%
CC(C)(O)CS(=O)(=O)Nc1ccc2c(c1)CCN(C(=O)COc1cccnc1)C2,,-97.4%
COc1ccc(N(C)c2nc(C)nc3ccccc23)cc1,,-80.5%
O=C(NO)c1cnc(N2C[C@H]3C[C@@H]2CN3c2cc(C(F)(F)F)ccn2)nc1,inactive,
COC(=O)[C@H]1[C@@H](O)[C@@]2(O)c3c(OC)cc(O[C@@H]4O[C@@H]([C@@H](O)CO)CO[C@H]4OC)cc3O[C@@]2(c2ccc(OC)cc2)[C@@H]1c1ccccc1,inactive,
COc1ccc2[nH]c(S(=O)Cc3ncc(C)c(OC)c3C)nc2c1 (stereo not given),,-98.9%
CNCc1ccc(C)c(NC(=O)c2ccc(Nc3nc(-c4ccccc4)c4ccccc4n3)cc2)c1,14.1 µM (active),
CC(C)(C)C[C@H]1N[C@@H](C(=O)NC2CCC(O)CC2)[C@H](c2cccc(Cl)c2F)[C@@]12C(=O)Nc1cc(Cl)ccc12 (stereo not given in full),28.2 µM (active),
Cc1nc2ccc(C(=O)N3CCC4(CC3)CC(=O)c3c(cnn3C(C)C)C4)cc2[nH]1,14.1 µM (active),
CC(=O)c1cnc2ccc(-c3cc(Cl)c(O)c(Cl)c3)nc2c1NC1CCC(CN(C)C)CC1 (stereo not given),,-98.1% [at 11.3 µM]
CN(C)C/C=C/C(=O)Nc1ccc(C(=O)Nc2cccc(Nc3ncc(Cl)c(-c4c[nH]c5ccccc45)n3)c2)cc1,1 µM (active),
COc1cc2c(Oc3ccc4[nH]c(C)cc4c3F)ccnc2cc1OCC1(N)CC1,11.2 µM (active),
CCC[C@H](N[C@H]1CCc2cc(F)cc(F)c2C1)C(=O)Nc1cn(C(C)(C)CNCC(C)(C)C)cn1,31.6 µM (active),
COc1cc([C@@H]2c3cc4c(cc3[C@@H](O[C@@H]3O[C@@H]5CO[C@@H](c6cccs6)O[C@H]5[C@H](O)[C@H]3O)[C@H]3COC(=O)[C@H]23)OCO4)cc(OC)c1O,,-96.2%

Compound,Potency,"activity change, negative = inhibition"
O=C(NO)c1cnc(NC2(c3cccc(F)c3)CCCCC2)nc1,28.2 µM (active),
CC(=O)NCC(=O)N1[C@@H]2CC[C@H]1c1ccc(Nc3ncc(C(F)(F)F)c(NC4CCC4)n3)cc12,3.16 µM (active),
CCN(CC)CCNC(=O)c1c(C)[nH]c(/C=C2/C(=O)Nc3ccc(-c4csc(-c5ccccc5)n4)cc32)c1C,22.4 µM (active),
COc1ccc([C@@H]2CC(=O)c3c(O)cc(O[C@@H]4O[C@H](CO[C@@H]5O[C@@H](C)[C@H](O)[C@@H](O)[C@H]5O)[C@@H](O)[C@H](O)[C@H]4O)cc3O2)cc1O,inactive,
COc1cccc(-c2cc(F)ccc2C2Cc3nc(N)nc(C)c3C(=O)N2)n1 (stereo not given),,-91.7%
O=C(NO)c1cnc(NC2(c3ccccc3)CC2)nc1,inactive,
COC(=O)C1=C(C)NC(c2ncc(F)cc2F)=N[C@H]1c1ccc(F)cc1Cl,inactive,
Cc1ccc(NC(=O)NCc2ccc3c(c2)CN(C2CCC(=O)NC2=O)C3=O)cc1Cl (stereo not given),,-96.8%
C/C(=N\NC(=S)N1CCC1)c1ccccn1,,-96.5%
N#C/C(=C1/Nc2ccccc2S1)c1ccnc(OCc2ccc(CN3CCOCC3)cc2)n1,,-97.6%
COc1ccc(/C=C\c2cc(OC)c(OC)c(OC)c2)cc1O,,-68.5%
C=C1C(=O)O[C@@H]2[C@H]3O[C@]3(C)CC/C=C(\C)CC[C@@H]12,22.4 µM (active),
Cc1ccc(NS(=O)(=O)c2cccc(C#N)c2)c2[nH]cc(C#N)c12,,-10.5%
CN1CCCN(C(=O)c2cccc(-c3ccc(/C=C4/C(=O)Nc5ccc(Cl)cc54)o3)c2)CC1,1 µM (active),
CC[C@H](C)[C@@H]([C@@H](CC(=O)N1CCC[C@H]1[C@H](OC)[C@@H](C)C(=O)N[C@@H](Cc1ccccc1)c1nccs1)OC)N(C)C(=O)[C@@H](NC(=O)[C@H](C(C)C)N(C)C)C(C)C,,-79.3%
COc1ccc(Oc2cc(NCCC(F)(F)F)c3ncc(-c4ccc(C(=O)NC5CC5)c(C)c4)n3n2)c(F)c1F,,-12.1%
Cc1cc(-c2nc3cc(F)ccc3s2)ccc1NC(=O)[C@@H](N)CCCCN,28.2 µM (active),
